Data from PubChem BioAssay (EPA / NIEHS).
The source made the active and inactive calls. How the source made its calls: active means hit-call score of the fitted dose curve at least 0.9, where 1 is the maximum; inactive means score below 0.9.

Key:
Details in all cases: mRNA level, 48 h; actives raise or lower the signal
[1] = read-out: Nuclear factor NF-kappa-B p105 subunit (Homo sapiens) (UniProt P19838); assay: LTEA_HepaRG_NFKB1: Life Technologies and Expression Analysis (LTEA) Assay for Nuclear Factor Kappa B Subunit 1 (NFKB1) using HepaRG (AID 2283521);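 further: differentiated human HepaRG liver cells in serum-free induction medium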
In short: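 Human HepaRG cells receive eight half-log concentrations, highest 100 uM, for 48 h. NFKB1 expression is then quantified by qRT-PCR and analysed for up- or down-regulation relative to 0.5% DMSO vehicle.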

[2] = read-out: Phosphatase and tensin (PTEN), PTEN (gene 5728); assay: LTEA_HepaRG_PTEN: Life Technologies and Expression Analysis (LTEA) Assay for Phosphatase and tensin (PTEN) using HepaRG (AID 2283523)
In short: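 Expression of PTEN is quantified in the human liver line HepaRG following two days of dosing (top concentration 100 uM, half-log dilutions, 0.5% DMSO). Values derive from bidirectional curve fitting relative to DMSO controls.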

[3] = read-out: solute carrier (SLC22A1), SLC22A1 (gene 6580); assay: LTEA_HepaRG_SLC22A1: Life Technologies and Expression Analysis (LTEA) Assay for solute carrier (SLC22A1) using HepaRG (AID 2283524);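 on AC50: differentiated human HepaRG liver cells in serum-free induction medium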
In short: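 Transcript induction or suppression of SLC22A1 in human HepaRG cultures is scored after 48 h chemical treatment, with DMSO (0.5%) as baseline for bidirectional fitting. Concentrations span eight half-log points topping at 100 uM.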

[4] = read-out: Pyruvate Dehydrogenase Kinase 4 (PDK4), PDK4 (gene 5166); assay: LTEA_HepaRG_PDK4: Life Technologies and Expression Analysis (LTEA) Assay for Pyruvate Dehydrogenase Kinase 4 (PDK4) using HepaRG (AID 2283525)
In short: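 Eight-point, half-log concentration series (max 100 uM, 0.5% DMSO) applied to differentiated HepaRG cells for 48 h in duplicate. Endpoint: PDK4 mRNA induction or repression by qRT-PCR against DMSO baseline.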

[5] = read-out: NAD(P)H dehydrogenase [quinone] 1 (NQO1), NQO1 (gene 1728); assay: LTEA_HepaRG_NQO1: Life Technologies and Expression Analysis (LTEA) Assay for NAD(P)H dehydrogenase [quinone] 1 (NQO1) using HepaRG (AID 2283526)
In short: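 qRT-PCR read-out (Fluidigm TaqMan), normalized to three housekeeping genes, after 48 h chemical exposure of HepaRG cells. Concentrations: eight points, top 100 uM, half-log steps, 0.5% DMSO vehicle. Gain or loss of signal fitted relative to DMSO.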

[6] = read-out: Nuclear factor erythroid 2-related factor 2 (Homo sapiens) (UniProt Q16236); assay: LTEA_HepaRG_NFE2L2: Life Technologies and Expression Analysis (LTEA) Assay for Nuclear factor erythroid 2-related factor 2 (NFE2L2) Transcription Factor using HepaRG (AID 2283527)
In short: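 Human liver HepaRG line treated in duplicate for 48 h with an eight-point series topping at 100 uM. Gene expression of NFE2L2 by qRT-PCR, bidirectionally fitted against the vehicle control.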

[7] = read-out: succinate dehydrogenase complex iron sulfur subunit B (SDHB), SDHB (gene 6390); assay: LTEA_HepaRG_SDHB: Life Technologies and Expression Analysis (LTEA) Assay for succinate dehydrogenase complex iron sulfur subunit B (SDHB) using HepaRG (AID 2283528)
In short: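 A human HepaRG culture in serum-free induction medium received test chemicals for 48 h over an eight-point range capped at 100 uM. SDHB expression change was quantified by qRT-PCR.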

[8] = read-out: Signal transducer and activator of transcription 3 (Homo sapiens) (UniProt P40763); assay: LTEA_HepaRG_STAT3: Life Technologies and Expression Analysis (LTEA) Assay for Signal transducer and activator of transcription (STAT3) using HepaRG (AID 2283529)
In short: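 In this transcriptional endpoint, HepaRG cultures receive test chemicals at up to 100 uM for 48 h, tested in duplicate. STAT3 mRNA is normalized to ACTB, GAPDH and POLR2A.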

[9] = read-out: solute carrier (SLCO1B1), SLCO1B1 (gene 10599); assay: LTEA_HepaRG_SLCO1B1: Life Technologies and Expression Analysis (LTEA) Assay for solute carrier (SLCO1B1) using HepaRG (AID 2283530)
In short: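 SLCO1B1 transcript levels were quantified by TaqMan qRT-PCR using three housekeeping genes for normalization. This followed 48 h chemical exposure (100 uM top, half-log, 8 points, 0.5% DMSO) of HepaRG liver cells, with gain or loss fitted relative to DMSO.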

[10] = read-out: Transforming Growth Factor (TGFA), TGFA (gene 7039); assay: LTEA_HepaRG_TGFA: Life Technologies and Expression Analysis (LTEA) Assay for Transforming Growth Factor (TGFA) using HepaRG (AID 2283532)
In short: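 Gene expression of TGFA was quantified by qRT-PCR after human HepaRG cells were treated for 48 h with test chemicals (eight concentrations, highest 100 uM, 0.5% DMSO). Activity in either direction was fitted relative to DMSO.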

[11] = read-out: Transforming Growth Factor (TGFB1), TGFB1 (gene 7040); assay: LTEA_HepaRG_TGFB1: Life Technologies and Expression Analysis (LTEA) Assay for Transforming Growth Factor (TGFB1) Transporter using HepaRG (AID 2283533)
In short: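 TGFB1 transcript measured by qRT-PCR with normalisation to three housekeeping genes (ACTB, GAPDH, POLR2A); human HepaRG line treated in duplicate for 48 hr with an 8-point series topping at 100 uM, 0.5% DMSO vehicle, bidirectionally fitted.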

TIMP1, TIMP1 (gene 7076) = assay: LTEA_HepaRG_TIMP1: Life Technologies and Expression Analysis (LTEA) Assay for TIMP1 using HepaRG (AID 2283534)
In short: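 Bidirectional change in TIMP1 transcript versus 0.5% DMSO, measured by TaqMan qRT-PCR with three housekeeping genes for normalization. HepaRG human liver cells dosed 48 h in duplicate, top concentration 100 uM with half-log dilutions.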

[12] = read-out: Tumor necrosis factor receptor 1 (TNFRSF1A), TNFRSF1A (gene 7132); assay: LTEA_HepaRG_TNFRSF1A: Life Technologies and Expression Analysis (LTEA) Assay for Tumor necrosis factor receptor 1 (TNFRSF1A) using HepaRG (AID 2283535)
In short: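 mRNA measured by qRT-PCR (TaqMan, Fluidigm arrays) against ACTB/GAPDH/POLR2A housekeepers after 48 h chemical exposure of HepaRG cells. Top concentration 100 uM, half-log 8-point series, duplicates; vehicle 0.5% DMSO, both fit directions.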

[13] = read-out: Thyroid Hormone Responsive (THRSP), THRSP (gene 7069); assay: LTEA_HepaRG_THRSP: Life Technologies and Expression Analysis (LTEA) Assay for Thyroid Hormone Responsive (THRSP) using HepaRG (AID 2283536)
In short: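 Cell model: human HepaRG, approx. 100,000 cells/well, 0.5% DMSO vehicle. Exposure lasts 48 h; phenobarbital 1 mM serves as induction positive control. Gene expression is measured by qRT-PCR against three endogenous control genes.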

[14] = read-out: UDP glucuronosyltransferase (UGT1A1), UGT1A1 (gene 54658); assay: LTEA_HepaRG_UGT1A1: Life Technologies and Expression Analysis (LTEA) Assay for UDP glucuronosyltransferase (UGT1A1) using HepaRG (AID 2283538)
In short: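 HepaRG, 48 h chemical exposure (top 100 uM, half-log 8-pt, 0.5% DMSO vehicle), duplicate wells; qRT-PCR (TaqMan, Fluidigm array) for UGT1A1 mRNA, housekeeping-normalized; bidirectional curve fit vs DMSO baseline.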

[15] = read-out: UDP glucuronosyltransferase (UGT1A6), UGT1A6 (gene 54578); assay: LTEA_HepaRG_UGT1A6: Life Technologies and Expression Analysis (LTEA) Assay for UDP glucuronosyltransferase (UGT1A6) using HepaRG (AID 2283539)
In short: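 Expression was quantified by TaqMan qRT-PCR on Fluidigm arrays with ACTB/GAPDH/POLR2A normalization and bidirectional fitting against 0.5% DMSO. HepaRG cells (~100,000/well) were treated in duplicate for 48 h at eight half-log concentrations up to 100 uM in serum-free induction medium.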

[16] = read-out: X-box binding protein 1 (XBP1), XBP1 (gene 7494); assay: LTEA_HepaRG_XBP1: Life Technologies and Expression Analysis (LTEA) Assay for X-box binding protein 1 (XBP1) using HepaRG (AID 2283540)
In short: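 XBP1 transcript by qRT-PCR (housekeeping-normalized: ACTB, GAPDH, POLR2A) after 48 h chemical treatment of HepaRG cells, 8-point half-log series topping at 100 uM, vehicle 0.5% DMSO. Gain and loss of signal fitted relative to DMSO.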

[17] = read-out: sulfotransferase 2A1 (SULT2A1), SULT2A1 (gene 6822); assay: LTEA_HepaRG_SULT2A1: Life Technologies and Expression Analysis (LTEA) Assay for sulfotransferase 2A1 (SULT2A1) using HepaRG (AID 2283531)
In short: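 Expression change of SULT2A1, by qRT-PCR with three housekeeping-gene normalization, was scored bidirectionally versus DMSO. Cells: differentiated HepaRG, dosed in duplicate for 48 h across 8 points, highest 100 µM, half-log dilution, 0.5% DMSO.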

[18] = read-out: Cellular tumor antigen p53 (Homo sapiens) (UniProt P04637); assay: LTEA_HepaRG_TP53: Life Technologies and Expression Analysis (LTEA) Assay for Tumor Protein P53 (TP53) using HepaRG (AID 2283537)
In short: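 Gain or loss of TP53 mRNA signal is scored relative to 0.5% DMSO after 48 h chemical treatment of HepaRG liver cells, tested in duplicate at eight half-log concentrations up to 100 uM.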

Measured: AC50

Chain of Signal transducer and activator of transcription 3 (Homo sapiens) (P40763 whole entry, looked up): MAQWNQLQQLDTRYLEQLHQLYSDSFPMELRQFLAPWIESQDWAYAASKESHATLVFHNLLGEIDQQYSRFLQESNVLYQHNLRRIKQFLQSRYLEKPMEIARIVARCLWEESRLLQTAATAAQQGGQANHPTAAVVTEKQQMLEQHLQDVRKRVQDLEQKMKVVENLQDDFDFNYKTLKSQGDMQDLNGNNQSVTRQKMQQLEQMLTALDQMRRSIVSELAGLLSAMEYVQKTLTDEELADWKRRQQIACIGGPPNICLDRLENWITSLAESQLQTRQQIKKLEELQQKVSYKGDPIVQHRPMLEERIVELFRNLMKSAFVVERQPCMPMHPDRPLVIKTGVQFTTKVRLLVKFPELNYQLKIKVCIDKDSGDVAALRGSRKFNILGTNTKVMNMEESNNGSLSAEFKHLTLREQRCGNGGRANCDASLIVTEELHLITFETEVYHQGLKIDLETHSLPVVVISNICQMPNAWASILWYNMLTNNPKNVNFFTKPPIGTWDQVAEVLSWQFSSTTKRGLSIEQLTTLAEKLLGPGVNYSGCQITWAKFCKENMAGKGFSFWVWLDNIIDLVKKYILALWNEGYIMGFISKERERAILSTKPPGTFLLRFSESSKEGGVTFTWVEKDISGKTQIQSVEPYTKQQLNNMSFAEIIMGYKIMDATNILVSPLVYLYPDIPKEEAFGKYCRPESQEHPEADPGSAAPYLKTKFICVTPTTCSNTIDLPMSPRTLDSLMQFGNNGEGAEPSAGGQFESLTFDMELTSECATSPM
Chain of Nuclear factor NF-kappa-B p105 subunit (Homo sapiens) (P19838 whole entry, looked up): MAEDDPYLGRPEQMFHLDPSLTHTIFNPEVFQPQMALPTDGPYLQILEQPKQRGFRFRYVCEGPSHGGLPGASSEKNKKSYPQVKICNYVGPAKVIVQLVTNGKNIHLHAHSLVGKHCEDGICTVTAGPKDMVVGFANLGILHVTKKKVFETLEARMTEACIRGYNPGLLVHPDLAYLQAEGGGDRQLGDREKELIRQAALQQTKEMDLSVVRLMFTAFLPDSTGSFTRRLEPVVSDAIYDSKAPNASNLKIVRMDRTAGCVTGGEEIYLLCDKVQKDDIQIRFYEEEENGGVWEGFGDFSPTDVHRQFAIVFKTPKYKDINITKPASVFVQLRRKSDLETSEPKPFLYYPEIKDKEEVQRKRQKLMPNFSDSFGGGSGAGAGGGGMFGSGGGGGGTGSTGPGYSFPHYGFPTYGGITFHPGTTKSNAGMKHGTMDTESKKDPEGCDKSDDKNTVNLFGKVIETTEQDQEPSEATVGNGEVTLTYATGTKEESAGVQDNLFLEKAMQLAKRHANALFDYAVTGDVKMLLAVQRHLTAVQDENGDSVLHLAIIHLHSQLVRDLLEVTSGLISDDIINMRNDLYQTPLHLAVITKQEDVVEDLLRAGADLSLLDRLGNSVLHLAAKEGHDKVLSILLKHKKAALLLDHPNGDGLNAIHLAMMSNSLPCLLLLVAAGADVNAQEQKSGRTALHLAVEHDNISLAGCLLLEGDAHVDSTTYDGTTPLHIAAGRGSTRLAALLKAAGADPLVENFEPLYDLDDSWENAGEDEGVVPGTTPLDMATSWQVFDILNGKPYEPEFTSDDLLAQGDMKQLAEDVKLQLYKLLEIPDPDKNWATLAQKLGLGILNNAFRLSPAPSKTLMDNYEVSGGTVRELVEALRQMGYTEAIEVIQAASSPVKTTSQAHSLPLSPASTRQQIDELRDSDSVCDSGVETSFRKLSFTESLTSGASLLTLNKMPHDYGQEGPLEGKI
Chain of Nuclear factor erythroid 2-related factor 2 (Homo sapiens) (Q16236 whole entry, looked up): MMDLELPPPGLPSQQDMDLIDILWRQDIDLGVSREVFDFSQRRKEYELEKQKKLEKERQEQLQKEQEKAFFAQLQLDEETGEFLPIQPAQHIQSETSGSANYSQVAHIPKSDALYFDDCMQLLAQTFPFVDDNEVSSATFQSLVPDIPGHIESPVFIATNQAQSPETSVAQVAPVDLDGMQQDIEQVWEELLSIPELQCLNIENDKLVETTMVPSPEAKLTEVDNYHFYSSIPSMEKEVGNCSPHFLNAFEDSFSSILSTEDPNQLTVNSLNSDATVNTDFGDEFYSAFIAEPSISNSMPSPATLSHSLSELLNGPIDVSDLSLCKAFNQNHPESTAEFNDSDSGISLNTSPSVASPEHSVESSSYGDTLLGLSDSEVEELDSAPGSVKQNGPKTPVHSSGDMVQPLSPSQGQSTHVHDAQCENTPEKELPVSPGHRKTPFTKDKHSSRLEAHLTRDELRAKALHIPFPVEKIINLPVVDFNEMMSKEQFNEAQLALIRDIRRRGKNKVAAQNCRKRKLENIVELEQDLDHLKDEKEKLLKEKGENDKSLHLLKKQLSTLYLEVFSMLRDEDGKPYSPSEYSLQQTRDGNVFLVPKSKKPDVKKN
Chain of Cellular tumor antigen p53 (Homo sapiens) (P04637 whole entry, looked up): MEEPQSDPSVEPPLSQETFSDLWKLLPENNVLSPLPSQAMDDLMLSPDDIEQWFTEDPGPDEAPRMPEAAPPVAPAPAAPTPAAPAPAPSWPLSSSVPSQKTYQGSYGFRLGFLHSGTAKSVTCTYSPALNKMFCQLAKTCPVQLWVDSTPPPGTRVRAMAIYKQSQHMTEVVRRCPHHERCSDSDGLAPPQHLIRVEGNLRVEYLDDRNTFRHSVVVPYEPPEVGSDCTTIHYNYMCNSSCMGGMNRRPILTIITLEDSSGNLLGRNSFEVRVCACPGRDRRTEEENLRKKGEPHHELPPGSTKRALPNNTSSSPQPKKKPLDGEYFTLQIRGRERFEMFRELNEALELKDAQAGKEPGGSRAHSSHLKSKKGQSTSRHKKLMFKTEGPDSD

O=C(N[C@@H](c1ccccc1)[C@@H]1CCCCN1)c1cccc(C(F)(F)F)c1Cl
active: [2] 75.2 µM | [3] 40.5 µM | [4] 50 µM | [6] 83.8 µM | [7] 91.4 µM | [8] 80.3 µM | [9] 37.1 µM | [11] 82.3 µM | [12] 82.2 µM | [14] 57.7 µM | [15] 69.1 µM
inactive: [1] | [5] | [10] | TIMP1, TIMP1 (gene 7076) | [13] | [16]

Cc1occc(=O)c1O
not listed: [16] | [18]
inactive: all other assays above

CCCCC(CC)CO (stereo not drawn)
not listed: [5] | [17]
inactive: all other assays above

O=C1CCCCC1
active: [12] 0.0538 µM
not listed: [14] | [16] | [18]
inactive: all other assays above

C/C=C/c1ccc(OC)cc1
not listed: [17] | [18]
inactive: all other assays above

Cn1cnc2c1c(=O)[nH]c(=O)n2C
not listed: [14] | [17] | [18]
inactive: all other assays above

CC(=O)OCC(COC(C)=O)OC(C)=O
not listed: [14] | [17] | [18]
inactive: all other assays above

Cc1ccc(C(C)(C)C)c(O)c1
not listed: [14] | [17]
inactive: all other assays above
